Test results published in the supplement of paper PMC11732987, “Enantioselective OTUD7B fragment discovery through chemoproteomics screening and high-throughput optimisation” (Communications Chemistry, 2025).

Legend:
Assay in all cases: log2 ratio of Biotin-Ahx-Ub-VS probe labelling (fragment/DMSO); higher = less target engagement (more negative = stronger competition), active = hit call of the paper (q ≤ 0.05, log2 ratio ≤ -1)
Settings in all cases: compound concentration: 200 uM; treatment time: 3 h
USP34 = USP34 (UniProt Q70CQ2)
How it was run: (§1)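 Labelled DUBs were enriched with NeutrAvidin, digested with LysC and trypsin, and run by diaPASEF LC-MS/MS. The labelling used Biotin-Ahx-Ub-VS at 0.5 µM final for 1 h on HEK293T lysate (495 µg per sample) previously treated in triplicate with fragment at 200 µM or vehicle for 3 h. Values are average log2 fragment/vehicle ratios by unpaired t-test on global-median-normalised Spectronaut quantities of proteins with ≥2 unique peptides.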

USP36 = target: T1, USP36 (UniProt Q9P275)
T1 sequence (whole entry): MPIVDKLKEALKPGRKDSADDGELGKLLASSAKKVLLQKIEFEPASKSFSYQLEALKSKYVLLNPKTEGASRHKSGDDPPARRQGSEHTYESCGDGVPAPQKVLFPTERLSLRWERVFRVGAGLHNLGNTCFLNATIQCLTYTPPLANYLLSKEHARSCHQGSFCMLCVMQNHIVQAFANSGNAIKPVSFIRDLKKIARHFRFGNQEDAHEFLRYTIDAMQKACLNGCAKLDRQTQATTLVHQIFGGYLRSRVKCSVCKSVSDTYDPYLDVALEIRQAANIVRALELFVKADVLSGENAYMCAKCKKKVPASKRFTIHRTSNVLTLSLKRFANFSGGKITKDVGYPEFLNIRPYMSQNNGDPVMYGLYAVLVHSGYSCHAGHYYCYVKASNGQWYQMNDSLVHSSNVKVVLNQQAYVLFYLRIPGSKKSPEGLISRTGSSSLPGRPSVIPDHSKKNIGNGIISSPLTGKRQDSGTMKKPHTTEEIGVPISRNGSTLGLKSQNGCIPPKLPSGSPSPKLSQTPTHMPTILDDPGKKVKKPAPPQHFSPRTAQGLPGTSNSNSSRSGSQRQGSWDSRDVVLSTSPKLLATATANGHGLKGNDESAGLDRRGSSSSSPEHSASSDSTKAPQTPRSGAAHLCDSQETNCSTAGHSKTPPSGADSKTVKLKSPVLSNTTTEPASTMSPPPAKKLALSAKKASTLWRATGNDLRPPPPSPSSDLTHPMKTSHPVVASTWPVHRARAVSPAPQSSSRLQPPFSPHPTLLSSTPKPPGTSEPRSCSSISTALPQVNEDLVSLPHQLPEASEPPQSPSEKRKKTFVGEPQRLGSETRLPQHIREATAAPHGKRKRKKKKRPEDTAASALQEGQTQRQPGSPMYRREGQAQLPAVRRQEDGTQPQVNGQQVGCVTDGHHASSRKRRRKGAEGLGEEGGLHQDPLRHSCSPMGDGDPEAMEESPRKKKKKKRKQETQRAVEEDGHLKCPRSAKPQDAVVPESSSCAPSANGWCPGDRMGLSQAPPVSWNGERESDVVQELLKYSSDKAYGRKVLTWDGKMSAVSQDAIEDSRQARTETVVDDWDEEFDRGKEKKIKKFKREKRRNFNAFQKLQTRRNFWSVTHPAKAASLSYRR
How it was run: as §1

USP38 = target: T2, USP38 (UniProt Q8NB14)
T2 sequence (whole entry): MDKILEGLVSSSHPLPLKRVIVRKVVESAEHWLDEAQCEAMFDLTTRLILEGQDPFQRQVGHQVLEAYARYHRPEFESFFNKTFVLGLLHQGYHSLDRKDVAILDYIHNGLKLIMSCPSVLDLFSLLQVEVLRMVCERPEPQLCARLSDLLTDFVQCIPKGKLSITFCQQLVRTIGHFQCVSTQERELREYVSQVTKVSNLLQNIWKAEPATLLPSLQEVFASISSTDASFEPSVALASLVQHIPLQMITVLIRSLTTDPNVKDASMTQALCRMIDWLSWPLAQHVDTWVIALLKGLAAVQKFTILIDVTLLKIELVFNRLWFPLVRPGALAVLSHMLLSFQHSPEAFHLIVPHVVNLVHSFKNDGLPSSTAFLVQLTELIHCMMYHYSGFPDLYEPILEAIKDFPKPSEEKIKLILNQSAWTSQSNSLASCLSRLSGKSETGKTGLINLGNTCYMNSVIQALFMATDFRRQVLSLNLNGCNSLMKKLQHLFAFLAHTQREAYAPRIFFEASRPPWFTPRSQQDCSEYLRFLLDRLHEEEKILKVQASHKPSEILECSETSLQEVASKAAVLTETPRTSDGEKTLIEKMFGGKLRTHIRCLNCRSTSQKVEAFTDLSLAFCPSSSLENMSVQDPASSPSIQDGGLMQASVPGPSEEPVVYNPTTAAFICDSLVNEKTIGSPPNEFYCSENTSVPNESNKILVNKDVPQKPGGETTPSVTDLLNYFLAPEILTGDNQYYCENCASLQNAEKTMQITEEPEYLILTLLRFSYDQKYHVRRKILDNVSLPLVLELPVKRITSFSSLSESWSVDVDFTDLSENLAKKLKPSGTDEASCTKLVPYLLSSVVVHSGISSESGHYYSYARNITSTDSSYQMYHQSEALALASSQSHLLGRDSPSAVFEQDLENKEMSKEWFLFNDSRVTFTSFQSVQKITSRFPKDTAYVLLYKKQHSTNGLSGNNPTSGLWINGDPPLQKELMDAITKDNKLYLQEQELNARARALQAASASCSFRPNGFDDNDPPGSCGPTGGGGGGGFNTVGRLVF
How it was run: as §1

USP39 = target: T3, USP39 (UniProt Q53GS9)
T3 sequence (whole entry): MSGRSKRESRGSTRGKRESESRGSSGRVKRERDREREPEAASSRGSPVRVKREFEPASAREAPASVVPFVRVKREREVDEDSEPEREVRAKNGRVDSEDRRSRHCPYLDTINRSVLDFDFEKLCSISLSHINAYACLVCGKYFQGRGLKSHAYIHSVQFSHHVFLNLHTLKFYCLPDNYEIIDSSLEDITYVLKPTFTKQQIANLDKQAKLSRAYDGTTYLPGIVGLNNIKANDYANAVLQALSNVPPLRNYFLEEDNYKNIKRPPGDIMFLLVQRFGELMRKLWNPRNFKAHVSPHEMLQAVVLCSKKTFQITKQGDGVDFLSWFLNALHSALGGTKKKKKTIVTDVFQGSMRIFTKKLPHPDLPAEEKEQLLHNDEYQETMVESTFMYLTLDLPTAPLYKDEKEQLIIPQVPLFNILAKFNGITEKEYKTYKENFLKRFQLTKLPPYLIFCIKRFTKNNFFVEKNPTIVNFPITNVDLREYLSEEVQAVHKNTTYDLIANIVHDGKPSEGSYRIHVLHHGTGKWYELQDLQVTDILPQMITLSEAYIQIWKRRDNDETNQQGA
How it was run: as §1

USP4 = target: T4, USP4 (UniProt Q13107)
T4 sequence (whole entry): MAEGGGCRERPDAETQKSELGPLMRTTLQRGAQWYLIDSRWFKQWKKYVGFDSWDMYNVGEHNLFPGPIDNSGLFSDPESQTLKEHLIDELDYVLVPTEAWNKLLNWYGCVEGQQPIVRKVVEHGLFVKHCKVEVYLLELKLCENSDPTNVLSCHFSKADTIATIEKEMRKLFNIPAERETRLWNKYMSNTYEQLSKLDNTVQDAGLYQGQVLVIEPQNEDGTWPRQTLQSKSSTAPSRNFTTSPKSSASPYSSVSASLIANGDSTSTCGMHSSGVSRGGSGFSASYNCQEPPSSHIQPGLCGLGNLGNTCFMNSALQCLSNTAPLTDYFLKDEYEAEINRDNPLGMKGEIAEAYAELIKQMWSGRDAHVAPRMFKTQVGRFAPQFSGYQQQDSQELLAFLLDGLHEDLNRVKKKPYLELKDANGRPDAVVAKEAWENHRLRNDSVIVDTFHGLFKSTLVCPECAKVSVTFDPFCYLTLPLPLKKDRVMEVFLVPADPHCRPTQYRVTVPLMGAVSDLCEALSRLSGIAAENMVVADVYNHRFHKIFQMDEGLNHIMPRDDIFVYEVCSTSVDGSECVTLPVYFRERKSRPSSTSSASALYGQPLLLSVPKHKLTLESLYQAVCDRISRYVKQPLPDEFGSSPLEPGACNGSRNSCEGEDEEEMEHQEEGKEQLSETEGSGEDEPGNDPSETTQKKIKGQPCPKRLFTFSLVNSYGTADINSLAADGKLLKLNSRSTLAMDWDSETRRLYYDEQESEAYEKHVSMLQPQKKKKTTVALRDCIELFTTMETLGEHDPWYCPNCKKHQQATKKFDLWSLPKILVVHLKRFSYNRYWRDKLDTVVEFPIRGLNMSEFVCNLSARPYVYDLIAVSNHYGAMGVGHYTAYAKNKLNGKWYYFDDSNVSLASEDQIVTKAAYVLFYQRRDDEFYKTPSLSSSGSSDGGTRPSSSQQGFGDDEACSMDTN
How it was run: as §1

Measured: log2 ratio of Biotin-Ahx-Ub-VS probe labelling

Sequence of USP34 (Q70CQ2 whole entry, the tested form may be a part): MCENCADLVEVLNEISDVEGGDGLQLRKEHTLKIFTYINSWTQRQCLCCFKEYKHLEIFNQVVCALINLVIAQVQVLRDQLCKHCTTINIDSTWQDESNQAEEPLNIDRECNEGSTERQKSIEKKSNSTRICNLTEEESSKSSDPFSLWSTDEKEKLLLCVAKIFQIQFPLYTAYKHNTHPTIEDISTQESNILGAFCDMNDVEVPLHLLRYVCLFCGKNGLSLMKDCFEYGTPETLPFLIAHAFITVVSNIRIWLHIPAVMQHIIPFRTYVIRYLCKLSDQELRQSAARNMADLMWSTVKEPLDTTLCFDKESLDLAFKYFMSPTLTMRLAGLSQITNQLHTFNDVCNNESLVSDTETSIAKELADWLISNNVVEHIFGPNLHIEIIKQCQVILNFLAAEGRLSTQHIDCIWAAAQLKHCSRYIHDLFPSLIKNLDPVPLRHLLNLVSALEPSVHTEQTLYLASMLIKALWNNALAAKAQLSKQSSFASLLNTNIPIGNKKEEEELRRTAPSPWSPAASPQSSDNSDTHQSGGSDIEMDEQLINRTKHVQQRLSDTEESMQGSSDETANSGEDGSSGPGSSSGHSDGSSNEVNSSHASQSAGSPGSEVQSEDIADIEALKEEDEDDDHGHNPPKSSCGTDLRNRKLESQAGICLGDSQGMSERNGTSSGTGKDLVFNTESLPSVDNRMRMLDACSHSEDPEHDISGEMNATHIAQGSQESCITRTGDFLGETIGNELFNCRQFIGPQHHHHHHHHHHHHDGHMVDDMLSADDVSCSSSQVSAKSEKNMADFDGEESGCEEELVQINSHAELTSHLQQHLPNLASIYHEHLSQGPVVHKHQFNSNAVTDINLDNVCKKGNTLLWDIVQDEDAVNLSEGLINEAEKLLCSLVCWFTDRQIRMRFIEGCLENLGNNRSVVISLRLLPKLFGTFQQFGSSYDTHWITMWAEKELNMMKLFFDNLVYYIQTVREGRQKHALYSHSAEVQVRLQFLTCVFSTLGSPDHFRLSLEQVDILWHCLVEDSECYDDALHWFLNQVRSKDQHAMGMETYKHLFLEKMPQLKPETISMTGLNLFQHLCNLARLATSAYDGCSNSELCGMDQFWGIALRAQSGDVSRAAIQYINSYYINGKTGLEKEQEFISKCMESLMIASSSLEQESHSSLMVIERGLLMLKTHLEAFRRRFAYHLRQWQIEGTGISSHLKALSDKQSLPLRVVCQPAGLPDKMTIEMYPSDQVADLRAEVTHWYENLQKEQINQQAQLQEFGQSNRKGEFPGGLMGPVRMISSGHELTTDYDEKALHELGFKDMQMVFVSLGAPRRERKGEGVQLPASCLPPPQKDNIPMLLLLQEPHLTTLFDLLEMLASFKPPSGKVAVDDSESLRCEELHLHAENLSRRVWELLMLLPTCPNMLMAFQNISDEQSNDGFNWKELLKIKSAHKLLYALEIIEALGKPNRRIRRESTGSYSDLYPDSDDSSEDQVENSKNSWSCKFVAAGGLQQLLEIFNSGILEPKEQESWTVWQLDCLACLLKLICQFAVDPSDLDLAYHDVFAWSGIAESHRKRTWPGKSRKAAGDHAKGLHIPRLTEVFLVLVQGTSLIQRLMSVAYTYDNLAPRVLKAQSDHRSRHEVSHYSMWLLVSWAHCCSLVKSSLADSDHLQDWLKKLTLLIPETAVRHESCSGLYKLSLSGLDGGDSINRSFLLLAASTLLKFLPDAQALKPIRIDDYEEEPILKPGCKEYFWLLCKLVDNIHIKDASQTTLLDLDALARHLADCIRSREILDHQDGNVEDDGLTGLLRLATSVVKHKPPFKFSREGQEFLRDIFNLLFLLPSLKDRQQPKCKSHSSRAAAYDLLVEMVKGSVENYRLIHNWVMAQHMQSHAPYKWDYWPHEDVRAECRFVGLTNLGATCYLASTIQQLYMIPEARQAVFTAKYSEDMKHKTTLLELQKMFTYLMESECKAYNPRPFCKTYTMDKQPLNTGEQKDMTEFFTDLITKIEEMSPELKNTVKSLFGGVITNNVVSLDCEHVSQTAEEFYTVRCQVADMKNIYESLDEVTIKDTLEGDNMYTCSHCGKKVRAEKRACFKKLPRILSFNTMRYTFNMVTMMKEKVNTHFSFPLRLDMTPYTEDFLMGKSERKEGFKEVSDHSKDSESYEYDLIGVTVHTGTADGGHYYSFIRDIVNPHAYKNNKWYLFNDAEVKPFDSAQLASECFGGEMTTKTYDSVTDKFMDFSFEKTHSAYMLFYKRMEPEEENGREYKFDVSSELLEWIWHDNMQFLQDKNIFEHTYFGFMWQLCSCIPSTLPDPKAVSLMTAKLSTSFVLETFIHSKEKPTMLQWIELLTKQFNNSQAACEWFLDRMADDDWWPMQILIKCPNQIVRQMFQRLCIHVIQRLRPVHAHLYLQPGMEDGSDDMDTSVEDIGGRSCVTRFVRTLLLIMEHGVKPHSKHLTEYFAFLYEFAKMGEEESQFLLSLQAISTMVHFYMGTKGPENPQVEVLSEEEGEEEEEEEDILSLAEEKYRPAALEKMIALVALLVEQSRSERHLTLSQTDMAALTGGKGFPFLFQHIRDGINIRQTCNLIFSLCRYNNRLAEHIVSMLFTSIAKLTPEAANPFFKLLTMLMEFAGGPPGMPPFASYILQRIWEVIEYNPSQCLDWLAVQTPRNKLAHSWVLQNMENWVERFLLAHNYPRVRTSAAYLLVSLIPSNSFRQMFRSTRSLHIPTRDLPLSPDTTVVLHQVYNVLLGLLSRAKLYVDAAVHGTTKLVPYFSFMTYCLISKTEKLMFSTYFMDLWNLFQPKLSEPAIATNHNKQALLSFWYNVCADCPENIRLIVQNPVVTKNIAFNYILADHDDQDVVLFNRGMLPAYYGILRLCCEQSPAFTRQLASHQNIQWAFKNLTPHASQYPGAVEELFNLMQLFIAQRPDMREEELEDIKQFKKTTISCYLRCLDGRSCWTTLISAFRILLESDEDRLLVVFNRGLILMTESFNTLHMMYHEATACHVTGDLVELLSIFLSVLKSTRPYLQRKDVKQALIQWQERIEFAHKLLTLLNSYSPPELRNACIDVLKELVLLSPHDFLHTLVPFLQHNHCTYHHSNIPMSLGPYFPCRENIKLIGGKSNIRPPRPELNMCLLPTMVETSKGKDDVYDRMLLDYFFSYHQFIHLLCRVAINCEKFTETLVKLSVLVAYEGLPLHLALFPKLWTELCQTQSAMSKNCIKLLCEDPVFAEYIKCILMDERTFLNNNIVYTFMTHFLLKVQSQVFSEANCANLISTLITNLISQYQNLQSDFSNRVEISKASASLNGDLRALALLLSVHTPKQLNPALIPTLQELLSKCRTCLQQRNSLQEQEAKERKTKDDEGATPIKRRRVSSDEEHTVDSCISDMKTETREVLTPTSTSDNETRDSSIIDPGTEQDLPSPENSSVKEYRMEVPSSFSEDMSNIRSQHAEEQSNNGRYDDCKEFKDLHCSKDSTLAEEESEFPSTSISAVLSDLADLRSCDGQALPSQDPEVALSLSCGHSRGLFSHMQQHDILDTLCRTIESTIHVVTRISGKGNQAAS

O=C(CCl)NC1CCC(C(F)(F)F)CC1 (stereo not given)
inactive: USP34 -0.186 | USP36 -0.0199 | USP38 0.115 | USP39 0.207 | USP4 -0.24
